# In PubChem BioAssay (NCATS):
# Values joined by “and” are separate entries in the source; they are usually repeats but may differ in a detail not shown here. Equal values may be shown once. Results filed as inconclusive are left out. Some structures have more than one record in an assay (separate samples or runs), and their calls can disagree. Active and inactive are the calls of the source. Calls come from the whole dose curve; as a rule, active = well fitted curve in the direction sought with a large enough effect; inconclusive = small, poorly fitted or top-dose-only effect, or another doubt; inactive = no such curve, though single readings can be large; an effect the other way counts as inactive or inconclusive.
# Test: Primary qHTS for inhibitors of nuclear receptor binding SET domain protein 2 (NSD2) in an isogenic RCH-ACV NSD2 p.E1099K mutant (9B) (AID 1645876)
# Conditions: RCH-ACV NSD2 E1099K (9B) viability, CellTiter-Glo, 72 h; series mostly up to 44.9 µM
# % is set by controls: 0 for no effect and ±100 for the full control effect; potency is the fitted concentration of half-maximal effect.
# Note: nearly all actives have a fitted effect of over 70% in size.
SMILES,Potency,"activity change, negative = viability loss"
Cc1cccc(Nc2nc(N[C@@H]3CCCC[C@H]3N)ncc2C(N)=O)c1,1.48 µM (active),
CN[C@@H](C)[C@H]1[C@H](O)C[C@@]2(C)[C@@H]3CC[C@H]4C(C)(C)[C@@H](NC)CC[C@@]45C[C@@]35CC[C@]12C,,5.77% [at 9.23 µM] (inactive)
CCCCn1c(=O)n(Cc2ccccc2F)c(=O)c2[nH]c(Cc3ccc(NC(C)=O)cc3)nc21,inactive,

# Test: Primary qHTS for inhibitors of nuclear receptor binding SET domain protein 2 (NSD2) in an RCH-ACV wild type WT cells (2C) (AID 1645877)
# Conditions: RCH-ACV (leukaemia line) NSD2 WT (2C) viability, CellTiter-Glo, 72 h; series mostly up to 44.9 µM
SMILES,Potency,"activity change, negative = cell killing"
Cc1csc(-c2nnc(Nc3ccc(Oc4ncccc4-c4ccnc(N)n4)cc3)c3ccccc23)c1,inactive and 3 nM (active),
Cc1ccc(C(=O)N(CCCN)[C@@H](c2nc3cc(Cl)ccc3c(=O)n2Cc2ccccc2)C(C)C)cc1,0.0132 µM (active),
CN(C)CCOc1cc(-c2cn[nH]c2)ccc1NC(=O)C1COc2ccccc2O1 (stereo not given),4.59 µM (active),
CS(=O)(=O)c1ccc(C2=C(c3ccccc3)C(=O)OC2)cc1,inactive,
CCN1CCN(c2ccc(Nc3cc(N(C)C(=O)Nc4c(Cl)c(OC)cc(OC)c4Cl)ncn3)cc2)CC1,inactive,
Cc1cnc(CNC(=O)c2c(=O)c3ccc(N4CCCN(C)CC4)nc3n3c2sc2ccccc23)cn1,0.121 µM (active),
COc1ccc(-c2ccc3ncc4c(c3c2)n(-c2ccc(N3CCNCC3)c(C(F)(F)F)c2)c(=O)n4C)cn1,7.3 nM (active) and 14.6 nM (active) and 18.6 nM (active),
Nc1ncnc2c1c(-c1cccc(OCc3ccccc3)c1)cn2C1CC(CN2CCC2)C1 (stereo not given),2.9 µM (active),
CC(C)Oc1cc(Nc2nc(N[C@@H](C)c3ccc(F)cn3)ncc2Cl)[nH]n1,9.34 µM (active) and 6.51 µM (active),
CNC(=O)c1ccc2c(C(=Nc3cccc(CN(C)C)c3)c3ccccc3)c(O)[nH]c2c1,16.6 µM (active),
O=C(c1ccc(C(=O)N2CCC(N3CCCC3)CC2)c(Nc2ccccc2)c1)N1CCC(N2CCCC2)CC1,inactive,
Cn1c(=O)c(-c2c(Cl)cccc2Cl)cc2cnc(Nc3cccc(C(=O)O)c3)nc21,inactive,
CSc1cccc(Nc2ncc3cc(-c4c(Cl)cccc4Cl)c(=O)n(C)c3n2)c1,2.06 µM (active),
N#CC1(c2cccc(C(=O)Nc3cc(Oc4ccc5nc(NC(=O)C6CC6)sc5n4)ccc3F)c2Cl)CC1,3.65 µM (active) and inactive,
CN1C(=O)C(Cc2c[nH]c3ccccc23)NC1=S (stereo not given),inactive,
C[C@@H](N)c1ccc(C(=O)Nc2ccnc3[nH]ccc23)cc1,4.17 µM (active),
COc1ccc(CCN(C)CCCOc2ccc(S(=O)(=O)c3[nH]c4ccccc4c3C(C)C)cc2)cc1OC,16.6 µM (active),
COc1nccc(-c2c(-c3ccc(F)cc3)ncn2C2CCC(O)CC2)n1 (stereo not given),20.9 µM (active),
CC1(C)CC(=O)c2c(C(F)(F)F)nn(-c3ccc(C(N)=O)c(NC4CCC(O)CC4)c3)c2C1 (stereo not given),57.8 nM (active) and 83.3 nM (active),
CC(C)CNc1ccnc(NCc2csc(-c3ccccc3)n2)n1,8.33 µM (active),
O=C1CN2Cc3c(ccc(Cl)c3Cl)N=C2N1,inactive,
COc1cc2c(cc1Cc1cccc(Cl)c1F)c(=O)c(C(=O)O)cn2[C@H](CO)C(C)C,5.25 µM (active),
Cc1ccc(C(=O)N(CCCN)[C@@H](c2oc3cc(Cl)ccc3c(=O)c2Cc2ccccc2)C(C)C)cc1,0.0263 µM (active),
O=C(CC12CC3CC(CC(C3)C1)C2)Nc1cccc2nc(NCCNCCO)ccc12,20.9 µM (active),
CNC(=O)c1cc(Oc2ccc(NC(=O)Nc3ccc(Cl)c(C(F)(F)F)c3)c(F)c2)ccn1,18.3 µM (active),
Cc1cccc(Nc2nc(N[C@@H]3CCCC[C@H]3N)ncc2C(N)=O)c1,1.48 µM (active),
CN[C@@H](C)[C@H]1[C@H](O)C[C@@]2(C)[C@@H]3CC[C@H]4C(C)(C)[C@@H](NC)CC[C@@]45C[C@@]35CC[C@]12C,,-13.6% [at 9.23 µM] (inactive)
